Assay results published in PubChem BioAssay (Tox21).
Inconclusive results are not listed. A call without a number means that no potency is given here. Calls of active or inactive are those of the source. Unless noted, the rule behind the calls is not given here.

Experiment: qHTS assay to identify small molecule antagonists of the estrogen related receptor signaling pathway with the pleiotropic PPARgamma coactivator (PGC) from Tox21 10K library (AID 1224841); note: actives are mostly falling curves and most rising ones were filed inactive; nearly all actives have a fitted effect of over 50% in size; note: potency is the fitted concentration of half-maximal effect
Conditions: PGC/ERR reporter cell line, ONE-Glo luciferase, 18 h; series mostly up to 92.4 µM
Method in brief: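 Luminescence read-out (One-Glo luciferase reagent, 30 min at room temperature) from PGC/ERR cells exposed to DMSO-dissolved test compounds for 18 h at 37 C; cells, 2,000 per well, had been preincubated 6 h before compound transfer.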

Row | SMILES | Potency
1 | CC(C)(O)c1ccccc1CC[C@@H](SCC1(CC(=O)O)CC1)c1cccc(/C=C/c2ccc3ccc(Cl)cc3n2)c1 | inactive
2 | O=C(CS)OCCOC(=O)CS | inactive
3 | O=C(C(=O)c1ccccc1)c1ccccc1 | inactive
4 | O=C(CCC1CCN(Cc2ccccc2)CC1)c1ccc2c(c1)NCCCC2 | 18.8 µM (active)
5 | CCOC(=O)c1ccccc1OC | inactive
6 | CC(C)CCCC(=O)O | inactive
7 | CCCCC(=O)O[C@]1(C(=O)CO)CC[C@H]2[C@@H]3CCC4=CC(=O)CC[C@]4(C)[C@H]3[C@@H](O)C[C@@]21C | inactive
8 | O=C(O)c1ccccc1NCCc1ccccc1 | inactive
9 | COc1cc2[nH]c(=O)[nH]c(=O)c2cc1OC | inactive
10 | COc1cc2c(N3CCN(C(=O)Nc4ccc(OC(C)C)cc4)CC3)ncnc2cc1OCCCN1CCCCC1 | inactive
11 | C=CC(C)(O)CCCC(C)CCCC(C)CCCC(C)C (stereo unspecified) | inactive
12 | CCN(Cc1cccc(S(=O)(=O)O)c1)c1ccc(C(=C2C=CC(=[N+](CC)Cc3cccc(S(=O)(=O)[O-])c3)C=C2)c2ccccc2)cc1 | inactive
13 | NC(=O)Nc1ccc(Cl)c(Cl)c1 | inactive

Experiment: qHTS assay to identify small molecule agonists of the estrogen related receptor signaling pathway with the pleiotropic PPARgamma coactivator (PGC) from Tox21 10K library (AID 1224842; active = well fitted activation curve with a large enough effect in the repeat runs; note: nearly all actives have a fitted effect of over 15% in size)
Conditions: PGC/ERR reporter cell line, luciferase ONE-Glo, 18 h; series mostly up to 92.4 µM
Method in brief: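 PGC/ERR reporter cells (NTP line) were seeded 2,000 per well, rested 6 h at 37 C/5% CO2, then pin-dosed with compounds in DMSO for 18 h at 37 C; luciferase read by One-Glo luminescence after 30 min at room temperature.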

Row | SMILES | Potency
14 | CC(C)(O)c1ccccc1CC[C@@H](SCC1(CC(=O)O)CC1)c1cccc(/C=C/c2ccc3ccc(Cl)cc3n2)c1 | inactive
15 | O=C(C(=O)c1ccccc1)c1ccccc1 | inactive
16 | O=C(CCC1CCN(Cc2ccccc2)CC1)c1ccc2c(c1)NCCCC2 | inactive
17 | CCOC(=O)c1ccccc1OC | inactive
18 | COc1cc2[nH]c(=O)[nH]c(=O)c2cc1OC | inactive
19 | Cc1nc2ccccn2c(=O)c1CCN1CCC(C(=O)c2ccc(F)cc2)CC1 | inactive
20 | C=CC(C)(O)CCCC(C)CCCC(C)CCCC(C)C (stereo unspecified) | inactive
21 | NC(=O)Nc1ccc(Cl)c(Cl)c1 | inactive
